From PubChem BioAssay AID1159580 (chemical genetic matrix, 2015)
Values joined by “and” are separate entries in the source; they are usually repeats but may differ in a detail not shown here. Equal entries are not always repeated. The campaign covered roughly 5,500 compounds. About 2,000 (36%) were called active. Not shown: some 18% with an inconclusive outcome. Rule as the data show it: active = normalized growth mostly below about 0.91 (no sharp cut-off); inconclusive = no clear call, values can overlap the other calls; inactive = mostly above about 0.92. The list shows a part of the results.

Experiment: chemical genetic growth profiling, strain panel (AID 1159580);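 also: tested at 20 µM; growth read once vehicle control cultures reached saturation at 30 °C; 1 = growth at the plate median or of vehicle wells; lower values mean less growth of the strain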
Settings: S. cerevisiae deletion strains, growth OD

Measured: normalized growth

COc1cc(C)c2c(=O)cc(-c3ccccc3)oc2c1
inactive: locus YAL021C, strain ccr4, stronger effect = lower value 0.983 | locus YAL026C, strain drs2, stronger effect = lower value 0.922 | locus YBR009C, strain hhf1, stronger effect = lower value 0.946 | locus YBR021W, strain FUR4, stronger effect = lower value 0.921 | locus YBR171W, strain sec66, stronger effect = lower value 0.911 | locus YBR229C, strain ROT2, stronger effect = lower value 0.984 | locus YBR231C, strain swc5, stronger effect = lower value 0.925 | locus YBR279W, strain paf1, stronger effect = lower value 0.942 | locus YCL016C, strain dcc1, stronger effect = lower value 0.93 | locus YCL029C, strain bik1, stronger effect = lower value 0.968 | locus YCL061C, strain MRC1, stronger effect = lower value 0.927 | locus YCL069W, strain vba3, stronger effect = lower value 0.939 | locus YDL005C, strain med2, stronger effect = lower value 0.956 | locus YDL035C, strain GPR1, stronger effect = lower value 1.01 | locus YDL074C, strain BRE1, stronger effect = lower value 0.896 | locus YDL101C, strain DUN1, stronger effect = lower value 0.948 | locus YDL134C, strain PPH21, stronger effect = lower value 0.998 | locus YDL185W, strain tfp1, stronger effect = lower value 0.979 | locus YDL192W, strain arf1, stronger effect = lower value 0.966 | locus YDR001C, strain nth1, stronger effect = lower value 0.938 | locus YDR069C, strain doa4, stronger effect = lower value 0.941 | locus YDR101C, strain arx1, stronger effect = lower value 0.989 | locus YDR150W, strain NUM1, stronger effect = lower value 1.02 | locus YDR159W, strain sac3, stronger effect = lower value 0.9 | locus YDR162C, strain NBP2, stronger effect = lower value 0.996 | locus YDR195W, strain ref2 1 | locus YDR297W, strain sur2, stronger effect = lower value 0.927 | locus YDR318W, strain mcm21, stronger effect = lower value 0.968 | locus YDR334W, strain swr1, stronger effect = lower value 0.938 | locus YDR335W, strain msn5, stronger effect = lower value 0.942 | locus YDR388W, stronger effect = lower value 0.967 | locus YDR502C, strain sam2, stronger effect = lower value 0.977 | locus YEL037C, strain rad23, stronger effect = lower value 0.942 | locus YEL061C, strain CIN8 (second series), stronger effect = lower value 0.926 | locus YEL061C, strain CIN8, stronger effect = lower value 0.985 | locus YER015W, strain faa2, stronger effect = lower value 0.945 | locus YER016W, strain bim1, stronger effect = lower value 0.935 | locus YER110C, stronger effect = lower value 0.963 | locus YER111C, strain swi4, stronger effect = lower value 0.96 | locus YER155C, strain BEM2, stronger effect = lower value 0.973 | locus YER167W, strain BCK2, stronger effect = lower value 0.994 | locus YFR010W, strain ubp6, stronger effect = lower value 0.933 | locus YGL078C, strain dbp3, stronger effect = lower value 0.972 | locus YGL086W, strain mad1, stronger effect = lower value 0.973 | locus YGL173C, strain kem1, stronger effect = lower value 0.935 | locus YGL227W, strain vid30, stronger effect = lower value 0.924 | locus YGL248W, strain PDE1, stronger effect = lower value 0.955 | locus YGR078C, strain PAC10, stronger effect = lower value 0.955 | locus YGR135W, strain pre9, stronger effect = lower value 0.98 | locus YGR252W, strain gcn5, stronger effect = lower value 0.96 | locus YHR013C, strain ard1, stronger effect = lower value 0.904 | locus YHR027C, strain rpn1, stronger effect = lower value 0.94 | locus YHR030C, strain SLT2, stronger effect = lower value 0.995 and 0.867 | locus YHR079C, strain IRE1 (second series), stronger effect = lower value 0.974 | locus YHR079C, strain IRE1, stronger effect = lower value 0.868 | locus YHR094C, strain hxt1, stronger effect = lower value 0.965 | locus YHR129C, strain ARP1, stronger effect = lower value 0.976 | locus YHR200W, strain rpn10, stronger effect = lower value 0.963 | locus YIL066C, strain RNR3, stronger effect = lower value 0.996 | locus YIL073C, strain SPO22, stronger effect = lower value 0.949 | locus YIL125W, strain kgd1, stronger effect = lower value 0.964 | locus YIR030C, strain dcg1, stronger effect = lower value 0.958 | locus YJL092W, strain hpr5, stronger effect = lower value 0.923 | locus YJL115W, strain asf1, stronger effect = lower value 0.955 | locus YJL134W, strain LCB3, stronger effect = lower value 0.987 | locus YJL154C, strain vps35, stronger effect = lower value 0.942 | locus YJL168C, strain set2, stronger effect = lower value 0.969 | locus YJL187C, strain SWE1 (second series), stronger effect = lower value 0.954 | locus YJL187C, strain SWE1, stronger effect = lower value 0.933 | locus YJR043C, strain POL32, stronger effect = lower value 1.03 | locus YKL009W, strain mrt4, stronger effect = lower value 0.954 | locus YKL068W, stronger effect = lower value 0.966 | locus YKL085W, strain MDH1 (second series), stronger effect = lower value 0.965 | locus YKL085W, strain MDH1, stronger effect = lower value 0.965 | locus YKR001C, strain vps1, stronger effect = lower value 0.982 | locus YKR091W, strain srl3, stronger effect = lower value 0.934 | locus YLL001W, strain dnm1, stronger effect = lower value 0.932 | locus YLL026W, stronger effect = lower value 0.944 | locus YLL041C, strain sdh2, stronger effect = lower value 0.935 | locus YLR039C, strain RIC1, stronger effect = lower value 1.08 | locus YLR058C, strain SHM2, stronger effect = lower value 0.975 | locus YLR102C, strain apc9, stronger effect = lower value 0.974 | locus YLR258W, strain gsy2, stronger effect = lower value 0.921 | locus YLR262C, strain YPT6, stronger effect = lower value 1.05 | locus YLR268W, strain sec22, stronger effect = lower value 0.958 | locus YLR330W, strain CHS5, stronger effect = lower value 0.973 | locus YLR342W, strain FKS1 (second series), stronger effect = lower value 0.979 | locus YLR357W, strain rsc2, stronger effect = lower value 0.87 | locus YLR370C, strain arc18, stronger effect = lower value 0.945 | locus YLR371W, strain rom2, stronger effect = lower value 0.966 | locus YLR384C, strain iki3, stronger effect = lower value 0.925 | locus YLR418C, strain cdc73, stronger effect = lower value 0.843 | locus YML016C, strain PPZ1, stronger effect = lower value 0.972 | locus YML032C, strain rad52, stronger effect = lower value 0.968 | locus YML120C, strain ndi1, stronger effect = lower value 0.941 | locus YML124C, strain tub3, stronger effect = lower value 0.973 | locus YMR058W, strain fet3, stronger effect = lower value 0.917 | locus YMR078C, strain ctf18, stronger effect = lower value 0.952 | locus YMR125W, strain sto1, stronger effect = lower value 0.929 | locus YMR129W, stronger effect = lower value 0.937 | locus YMR223W, strain ubp8, stronger effect = lower value 0.967 | locus YMR231W, strain pep5, stronger effect = lower value 0.951 | locus YMR307W, strain GAS1, stronger effect = lower value 1.23 | locus YNL067W, strain RPL9B, stronger effect = lower value 0.964 | locus YNL209W, strain ssb2, stronger effect = lower value 0.961 | locus YNL233W, strain BNI4, stronger effect = lower value 0.952 | locus YNL248C, strain rpa49, stronger effect = lower value 0.912 | locus YNL250W, strain rad50, stronger effect = lower value 0.953 | locus YNL271C, strain bni1, stronger effect = lower value 0.944 | locus YNL298W, strain CLA4, stronger effect = lower value 0.953 | locus YNL307C, strain MCK1, stronger effect = lower value 0.918 | locus YNL322C, strain KRE1 (second series), stronger effect = lower value 0.932 | locus YNR049C, strain mso1, stronger effect = lower value 0.924 | locus YNR052C, strain pop2, stronger effect = lower value 0.958 | locus YOL006C, strain TOP1, stronger effect = lower value 0.686 | locus YOL012C, strain htz1 1.23 | locus YOL147C, strain pex11, stronger effect = lower value 0.97 | locus YOR001W, strain rrp6, stronger effect = lower value 0.932 | locus YOR061W, strain CKA2, stronger effect = lower value 0.979 | locus YOR069W, strain VPS5, stronger effect = lower value 0.979 | locus YOR070C, strain gyp1, stronger effect = lower value 0.93 | locus YOR080W, strain dia2, stronger effect = lower value 0.943 | locus YOR083W, strain WHI5, stronger effect = lower value 0.907 | locus YOR106W, strain vam3, stronger effect = lower value 0.896 | locus YOR136W, strain idh2, stronger effect = lower value 0.972 | locus YOR144C, strain elg1, stronger effect = lower value 0.968 | locus YOR316C, strain cot1, stronger effect = lower value 0.966 | locus YPL106C, strain sse1, stronger effect = lower value 0.852 | locus YPL240C, strain hsp82, stronger effect = lower value 0.934 | locus YPL256C, strain CLN2, stronger effect = lower value 0.872 | locus YPR119W, strain clb2, stronger effect = lower value 0.973 | locus YPR141C, strain kar3, stronger effect = lower value 0.954 | locus YPR163C, strain tif3, stronger effect = lower value 0.982 | locus YPR167C, strain met16, stronger effect = lower value 0.958 | strain wtn01, stronger effect = lower value 0.968
active: locus YAL030W, strain snc1, stronger effect = lower value 0.928 | locus YBL061C, strain skt5, stronger effect = lower value 0.915 | locus YBR023C, strain chs3, stronger effect = lower value 0.913 | locus YCL011C, strain gbp2, stronger effect = lower value 0.891 | locus YCR088W, strain abp1, stronger effect = lower value 0.92 | locus YDL040C, strain nat1, stronger effect = lower value 0.93 | locus YDR137W, strain rgp1, stronger effect = lower value 0.762 | locus YDR392W, strain spt3, stronger effect = lower value 0.47 | locus YEL003W, strain gim4, stronger effect = lower value 0.893 | locus YER155C, strain BEM2 (second series), stronger effect = lower value 0.505 | locus YGL167C, strain pmr1, stronger effect = lower value 0.913 | locus YGL240W, strain doc1, stronger effect = lower value 0.856 | locus YGL253W, strain hxk2, stronger effect = lower value 0.909 | locus YHR142W, strain chs7, stronger effect = lower value 0.73 | locus YJL095W, strain BCK1 (second series), stronger effect = lower value 0.919 | locus YJL129C, strain trk1, stronger effect = lower value 0.833 | locus YJL164C, strain tpk1, stronger effect = lower value 0.909 | locus YJL166W, strain qcr8, stronger effect = lower value 0.893 | locus YJR066W, strain TOR1, stronger effect = lower value 0.814 | locus YKL160W, strain elf1, stronger effect = lower value 0.884 | locus YKR026C, strain gcn3, stronger effect = lower value 0.92 | locus YLR027C, strain aat2, stronger effect = lower value 0.917 | locus YLR113W, strain HOG1, stronger effect = lower value 0.721 | locus YLR221C, strain rsa3, stronger effect = lower value 0.887 | locus YLR262C, strain YPT6 (second series), stronger effect = lower value 0.757 | locus YLR320W, strain mms22, stronger effect = lower value 0.728 | locus YLR342W, strain FKS1, stronger effect = lower value 0.901 | locus YMR205C, strain PFK2, stronger effect = lower value 0.791 | locus YNL071W, strain lat1, stronger effect = lower value 0.687 | locus YNL183C, strain NPR1, stronger effect = lower value 0.796 | locus YOR184W, strain ser1, stronger effect = lower value 0.866 | locus YOR231W, strain MKK1, stronger effect = lower value 0.857 | locus YOR265W, strain rbl2, stronger effect = lower value 0.922 | locus YOR270C, strain vph1, stronger effect = lower value 0.701 | locus YOR290C, strain snf2, stronger effect = lower value 0.82 | locus YPL051W, strain arl3, stronger effect = lower value 0.904 | locus YPL078C, strain atp4, stronger effect = lower value 0.886
0.914 (inactive) and 0.876 (active): locus YJL095W, strain BCK1, stronger effect = lower value
